D3 ag: activates the human D3 dopamine receptor; P35462; D3R DiscoveRx beta-arrestin cells, luminescence, 90 min; max activation, %; 410,000 compounds, 0.58% hits; AID 652048; in the data active means max activation above about 30%
Target sequence (P35462 whole entry, looked up): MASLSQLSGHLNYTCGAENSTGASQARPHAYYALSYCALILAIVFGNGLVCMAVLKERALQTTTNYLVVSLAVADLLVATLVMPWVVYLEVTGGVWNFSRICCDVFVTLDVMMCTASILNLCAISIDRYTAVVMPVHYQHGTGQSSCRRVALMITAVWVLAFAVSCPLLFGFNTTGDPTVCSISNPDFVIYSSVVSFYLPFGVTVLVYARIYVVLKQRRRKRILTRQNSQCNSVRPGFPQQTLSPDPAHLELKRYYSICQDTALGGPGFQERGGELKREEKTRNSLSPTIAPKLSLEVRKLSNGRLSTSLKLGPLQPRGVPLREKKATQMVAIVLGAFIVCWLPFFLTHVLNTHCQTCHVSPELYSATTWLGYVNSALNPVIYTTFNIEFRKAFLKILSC
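Agonist-mode cell screen: cells plated at 1500/well and incubated overnight at 37 °C, then exposed to library compounds for 90 min at 37 °C. Detection reagent was added for 30–60 min at room temperature, and luminescence was read.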
ATXN viability: cell viability loss in ATXN counter-screen | S2 cells (HEK-293 line with an ATXN2-luciferase reporter) viability, CellTiter-Fluor protease fluorescence, 24 h | Potency, µM (highest dose often 56.7 µM), actives largely listed as cytotoxic | 400,000 compounds, 0.49% hits; further: nearly all actives have a fitted effect of over 40% in size
Integrin act MD: activates integrin-mediated alleviation for muscular dystrophy | Potency, µM (doses to about 38.3 µM), hits mostly activators | alpha7betagal myoblasts, beta-gal FDG fluorescence, 48 h | 350,000 compounds, 0.064% hits | AID 624291; further: nearly all actives have a fitted effect of over 60% in size
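alpha7betagal+/- myoblasts (passage 13, 250/well) treated 48 h at 37C with compounds at 1:260 dilution of DMSO stock. Lysed, then beta-galactosidase activity read as FDG fluorescence (ex 480/em 540) after 30 min, with pre-read for autofluorescence.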
IL1B secr inh: inhibitors of inflammasome signaling (IL-1 beta secretion); THP-1 LPS/ATP IL-1B secretion, AlphaLISA, 16 h; hits give low values; activity change, % at 57.5 µM; 360,000 compounds, 4.7% hits; AID 743279; in the data active means activity change below about -50%; inconclusive means mostly about -30% to -49%
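Secreted IL-1B measured by AlphaLISA bead assay after 16 h compound exposure of THP-1 cells; compounds (final up to 57.5 uM) added 1 h before LPS (250 ng/mL) and ATP (1.25 mM) stimulation; lower signal means less secretion.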
ATXN2 expr inh: reduces ATXN2 reporter expression in HEK-293 cells. HEK-293 ATXN2-luciferase reporter, luminescence, 24 h. Potency, µM (series often up to 57 µM), most hits filed as inhibitors. 360,000 compounds, 0.72% hits. AID 1745845; further: nearly all actives have a fitted effect of over 55% in size
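ATXN2-luciferase reporter cells (luciferase flanked by upstream and downstream ATXN2 gene portions) were treated 24 h at 37 °C with compounds at up to 57 uM. SteadyGlo luminescence gave expression; GF-AFC fluorescence gave viability.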
DRD3 antagonist: antagonists of human D3 dopamine receptor; P35462; D3R cells, DiscoveRx beta-arrestin luminescence, antagonist mode; hits give low values; max response, negative = inhibition, %; 360,000 compounds, 2.5% hits; in the data active means max response below about -50%; inconclusive means no clear call, values can overlap the other calls
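Cells plated overnight at 1500 cells/well, then exposed to library compounds with dopamine controls for 90 minutes at 37 degrees C. DiscoveRx reagent added for 30–60 minutes at room temperature; luminescence read, quantitative HTS format.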
Hits are given with their value; 0 = inactive; ? = inconclusive; - = no result given; ! = not confirmed by another sample; [ ] = dose if it differs, or a comment. This is a sample that favours compounds with a hit; in the whole collection about 7% have one here. Unless noted, the call rests on the fitted dose curve; in most records, active means well fitted curve in the direction sought with a large enough effect; inconclusive means small, poorly fitted or top-dose-only effect, or another doubt; inactive means no such curve, though single readings can be large; an effect the other way counts as inactive or inconclusive.

SMILES | D3 ag | ATXN viability | Integrin act MD | IL1B secr inh | ATXN2 expr inh | DRD3 antagonist
COc1ccc(NC(=S)/N=C(\N)Nc2nc(C)c3ccc(C)cc3n2)cc1 | 0 | 16µM | 0 | 0 | ? | 0
COc1ccccc1CNC(=S)NC1CCCCC1 | 0 | 0 | 0 | ? | 0 | 0
Cc1oc2ncn(CC(C)C)c(=O)c2c1C(=O)Nc1ccc(Cl)cn1 | 0 | 0 | - | - | 0 | -
O=C(Cn1cc[n+](Cc2ccccc2)c1)c1ccc([N+](=O)[O-])cc1 | 0 | 0 | 0 | -72 | ? | 0
O=C(NC(Cc1c[nH]c2ccccc12)C(=O)Nc1ccc(OC(F)(F)F)cc1)c1cccs1 (stereo not drawn) | 0 | 0 | 0 | -68 | 0[11.3 µM] | 0
O=C(CSc1nc2ccc(NC(=O)c3ccccc3C(=O)O)cc2s1)Nc1ccc(F)c([N+](=O)[O-])c1 | 0 | 0 | 0 | -61 | 0 | 0
CC(C)C(C(=O)NCc1ccccc1)N(C)Cc1ccc(Cl)c(Cl)c1 (stereo not drawn) | 0 | - | - | 0 | - | 0
O=C(C1=C(O)C(=O)N(Cc2ccco2)C1c1cccs1)c1cccs1 (stereo not drawn) | 0 | 0 | 0 | 0 | 0 | 0
CC(=O)c1sc(NC(=O)C2(F)C(F)(F)C(F)(F)C(F)(F)C(F)(F)C2(F)F)nc1C | 0 | ? | 0 | -88 | 6.3µM | ?
Oc1c(C(c2ccccc2Cl)N2CCCC2)ccc2cccnc12 (stereo not drawn) | 0 | 0 | 0 | 0 | - | -53
O=C(CNC(=O)c1ccccc1Br)N/N=C/c1ccccc1O | 0 | - | 0 | 0 | ? | 0
Cc1ccccc1Sc1ncnc2onc(C)c12 | 0 | 0 | 0 | -52 | 0 | 0
O=[N+]([O-])c1cnccc1-n1nnc2ccccc21 | 0 | ? | - | -116 | 0 | 0
O=C(/C=C/c1ccc(Br)cc1)NC(=S)NNC(=O)c1ccco1 | 0 | 0 | 0 | 0 | 0 | -84
CCn1c(O)c(N=NC(=O)CNC(=O)c2ccccc2F)c2ccccc21 | 0 | 0 | 0 | 0 | 0 | -74
COc1ccc(/C=C/c2cc(C(=O)O)c3ccccc3n2)cc1 | 0 | 0 | 0 | 0 | 2.24µM | 0
CC(C)(C)c1nc(SCC(=O)c2ccccc2)c2ccccc2n1 | 0 | 0 | 0 | -55 | 0 | 0
CCCCc1nnc(NC(=O)CCS(=O)(=O)c2ccc(Cl)cc2)s1 | 0 | 0 | 0 | 0 | 0 | 0
Cc1noc(C)c1CSCC(=O)Nc1nnc(CC(C)C)s1 | 0 | 0 | 0 | 0 | 0 | 0
CCCCn1nnnc1C(c1cc2ccccc2o1)N1CCN(CC(=O)N2CCCC2)CC1 (stereo not drawn) | 0 | 0 | - | 0 | 0 | 0
CCOC(=O)c1[nH]ncc1CN1CCCC(C(=O)c2ccc(SC)cc2)C1 (stereo not drawn) | 0 | 0 | 0 | 0 | 0 | 0
CCN(CC)CCCNc1nc2cc(OC)c(OC)cc2c2nc(-c3cccnc3)nn12 | 0 | 0 | 0 | -90 | 0 | 0
O=C(Nc1cccc(Cl)c1)NC1CCN(C2CCCCC2)C1 (stereo not drawn) | 0 | 0 | 0 | 0 | 0 | -103
O=C(CNC(=O)c1ccccc1)N/N=C/c1cc(Br)ccc1O | 0 | 0 | 0 | 0 | 28µM | 0
CN(/C=C/c1c([N+](=O)[O-])c(=O)n(C)c(=O)n1C)c1ccccc1 | 0 | 0 | 0 | 0 | 0 | 0
SMILES | D3 ag | ATXN viability | Integrin act MD | IL1B secr inh | ATXN2 expr inh | DRD3 antagonist
N#CC(C#N)=c1ccc2c(c1)N1C(c3ccccc3)=CC(c3ccccc3)C3CCCCC31N=2 (stereo not drawn) | 0 | 0 | 0 | 0 | 0 | 0
O=C(NCCN1CCN(c2ccccc2)CC1)c1cccc(Cl)c1 | 0 | 0 | 0 | 0 | - | -56
CCNC(=S)Nc1ccc2cn[nH]c2c1 | 0 | 0 | 0 | 0 | 0 | 0
CN(C(=O)c1cc([N+](=O)[O-])ccc1N1CCCC1)C1CCCCC1 | 0 | ? | ? | 0 | 0 | 0
CCCOc1ccc(C(=O)Nc2ccc3c(c2)OCO3)cc1 | 0 | ? | 0 | 0 | 0 | 0
O=S(=O)(c1cccc(-c2n[nH]c(=S)n2Cc2ccccc2)c1)N1CCOCC1 | 0 | 0 | 0 | 0 | 0 | 0
COc1ccc(OC)c(CN2CCN(C(=O)c3cccc(S(=O)(=O)Nc4ccc(C)cc4)c3)CC2)c1 | 0 | 0 | 0 | -53 | 0 | 0
C=CC(=O)Nc1cccc(Oc2ccnc3[nH]ccc23)c1 | 0 | 8.9µM | 0 | 0 | 0 | 0
Nc1nccc(-c2ccc(-n3cnc4ccccc43)cc2)n1 | 0 | 0 | 11µM | -61 | 0 | 0
C#C[C@]1(OC(C)=O)CC[C@H]2[C@@H]3CCC4=C/C(=N/O)CC[C@@H]4[C@H]3CC[C@@]21CC | 36.9 | ? | - | - | ? | -
CCCN(C(=O)c1cc2c(Cl)nc3ccccc3c2s1)c1cccc(C)c1 | 0 | 0 | - | - | 0 | -
O=C(CCN1CCc2ccccc2C1)Nc1cccc(F)c1 | 0 | 0 | 0 | 0 | 0 | -66
Cc1ccccc1-c1nc(C#N)c(N2CCC(C)CC2)o1 | 0 | 0 | 0 | 0 | 0 | 0
CCCNC(=O)CCC(NS(=O)(=O)c1ccc(C)cc1)C(=O)NCCC (stereo not drawn) | 0 | 0 | 0 | 0 | 0 | -56
O=C1C2C3C=CC(CC3)C2C(=O)N1/N=C/c1ccco1 (stereo not drawn) | 0 | 0 | 0 | 0 | 0 | 0
C[C@@H]1CN([C@H](C)CO)S(=O)(=O)c2ccc(C#Cc3ccccc3)cc2O[C@@H]1CN(C)C(=O)CN(C)C | 0 | ? | 0 | 0 | 0 | 0
COc1ccc([C@H]2[C@H](C(=O)OC(C)(C)C)N3N=Cc4ccccc4C3C23C(=O)c2ccccc2C3=O)cc1OC (stereo partly drawn) | 0 | ? | 0 | 0 | 0 | 0
CCc1ccc(S(=O)(=O)Nc2ccc(-c3ccc(N4CCCC4)nn3)cc2)cc1 | 0 | 0 | - | - | 0 | -
O=C(Nc1ccc(N2CCOCC2)c(Cl)c1)c1ccc(Cl)cc1 | 0 | ? | 0 | -55 | 0 | 0
CCOC(=O)[C@]12CCC=C1N(Cc1ccc(Cl)cc1Cl)C(=O)[C@H](CC(=O)NCc1ccccc1)C2 | 0 | ? | - | -64 | ? | 0
O=[N+]([O-])c1ccc(O)c(/C=N/n2c(-c3ccccc3)n[nH]c2=S)c1 | 0 | 0 | 0 | 0 | 0 | ?
Cc1cc(OCC(=O)Nc2ccc(CN3CCOCC3)cc2)ccc1Cl | 0 | 0 | 0 | -51.4 | 0 | 0
COCCCNC(=S)NNC(=O)c1cccnc1 | 0 | 0 | 0 | 0 | 0 | 0
C=CCN=c1scc(C)n1/N=C/c1ccc(O)c(O)c1 | 31 | ? | 0 | 0 | - | 0
COc1ccc(C(=O)NCCSCc2ccccc2Cl)cc1OC | 0 | 0 | 0 | 0 | 0 | 0
Cc1ccc(Nc2nc(Nc3ccc(C)c(C)c3)nc(N3CCOCC3)n2)cc1C | 0 | - | - | - | - | -

Bioassay records (PubChem)
